Data as given in PubChem BioAssay (NCATS).
Unmarked numbers belong to inactive results. Records with an inconclusive call do not appear. Activity calls are given as the source filed them. Unless noted, calls come from the whole dose curve; as a rule, active = well fitted curve in the direction sought with a large enough effect; inconclusive = small, poorly fitted or top-dose-only effect, or another doubt; inactive = no such curve, though single readings can be large; an effect the other way counts as inactive or inconclusive.

How the values were obtained:
[1] = molecular target: Lysosomal acid glucosylceramidase (Homo sapiens) (UniProt P04062); assay: Glucocerebrosidase-p2 (AID 348; in the data active = potency below about 10 µM; note: potency is the fitted concentration of half-maximal effect); details: purified GBA, blue fluorogenic substrate, 40 min
Lysosomal acid glucosylceramidase (Homo sapiens), sequence (P04062 whole entry, looked up): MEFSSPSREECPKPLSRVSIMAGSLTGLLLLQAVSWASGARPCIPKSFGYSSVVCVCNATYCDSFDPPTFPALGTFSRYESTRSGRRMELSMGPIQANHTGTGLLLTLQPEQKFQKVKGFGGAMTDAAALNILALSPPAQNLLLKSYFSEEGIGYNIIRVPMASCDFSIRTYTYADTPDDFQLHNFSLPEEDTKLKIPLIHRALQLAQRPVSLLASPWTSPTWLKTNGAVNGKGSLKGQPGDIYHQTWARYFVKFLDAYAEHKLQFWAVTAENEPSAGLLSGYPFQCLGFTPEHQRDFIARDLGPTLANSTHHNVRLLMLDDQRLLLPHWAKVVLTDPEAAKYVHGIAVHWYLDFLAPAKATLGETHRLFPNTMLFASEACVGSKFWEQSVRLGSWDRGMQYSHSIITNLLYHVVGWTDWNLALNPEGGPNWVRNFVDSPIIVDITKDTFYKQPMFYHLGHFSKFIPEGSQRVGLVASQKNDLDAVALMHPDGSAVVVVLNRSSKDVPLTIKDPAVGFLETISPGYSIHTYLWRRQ
How it was run: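 Normal human glucocerebrosidase (0.2 nM) with blue fluorogenic substrate (80 uM final) in citrate/phosphate pH 5.9 with 10mM sodium taurocholate, 0.01% tween-20; 40 min RT, NaOH/glycine stop; fluorescence Ex 365/Em 440; AC50 from a titration from 0.6 nM upwards.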

[2] = molecular target: Cytochrome P450 1A2 (Homo sapiens) (UniProt P05177); assay: p450-cyp1a2 (AID 410; calls by dose curve; note: potency is the fitted concentration of half-maximal effect;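 for activity change, negative = inhibition: -100% = full effect of reference inhibitor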); details: recombinant CYP1A2, luciferin-ME demethylation, luminescence; series mostly up to 57 µM
Cytochrome P450 1A2 (Homo sapiens), sequence (P05177 whole entry, looked up): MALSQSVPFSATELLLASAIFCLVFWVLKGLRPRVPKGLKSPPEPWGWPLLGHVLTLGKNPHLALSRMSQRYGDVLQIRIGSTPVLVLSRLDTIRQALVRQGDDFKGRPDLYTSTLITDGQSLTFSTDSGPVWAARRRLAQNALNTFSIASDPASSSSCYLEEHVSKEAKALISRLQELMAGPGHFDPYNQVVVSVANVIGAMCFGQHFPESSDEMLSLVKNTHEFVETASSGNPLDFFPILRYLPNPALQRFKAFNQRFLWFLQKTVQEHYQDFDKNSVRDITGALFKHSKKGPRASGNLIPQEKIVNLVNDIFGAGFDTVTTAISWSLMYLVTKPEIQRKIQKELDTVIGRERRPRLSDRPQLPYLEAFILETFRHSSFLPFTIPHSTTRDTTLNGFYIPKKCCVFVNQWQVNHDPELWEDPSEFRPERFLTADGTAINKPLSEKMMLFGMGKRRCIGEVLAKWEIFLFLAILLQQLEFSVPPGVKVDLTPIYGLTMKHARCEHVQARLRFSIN
How it was run: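 O-Demethylation of luciferin 6' methyl ether by human CYP1A2 is monitored as luciferase luminescence. Substrate sits at Km (100uM); enzyme is 20nM. Values are scaled to 57 uM furafylline as maximal inhibition.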

[3] = Stat Signaling Pathway (AID 446; active = well fitted curve in either direction with a large enough effect, not every such curve was filed as active;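 note: ME-180 cervical cancer cells given 40 pM IL-6 alongside compound; SIE-controlled beta-lactamase reporter measured as 460/530 nm FRET emission ratio; % is set by controls: 0 for no effect and ±100 for the full control effect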); details: ME-180 SIE beta-lactamase reporter, IL-6 stimulated, 5 h; at 7.69 µM (top of the series) unless noted
How it was run: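 Normalization used AC90 stimulation (300 pM IL-6) and AC90 inhibition (125 nM pan-JAK inhibitor at 40 pM IL-6). The underlying signal is SIE-driven beta-lactamase in ME-180 cells after 5 h IL-6 exposure with compound.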

[4] = molecular target: Glucocorticoid receptor (Homo sapiens) (UniProt P04150); assay: GR-GFP Redistribution (AID 450;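 active = compounds whose dose series gives a full or clear partial fitted curve of increased nuclear translocation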; note: potency is the fitted concentration of half-maximal effect); details: U2OS GR-GFP nuclear translocation, laser cytometry, 2 h
Glucocorticoid receptor (Homo sapiens), sequence (P04150 whole entry, looked up, the tested form may be a part): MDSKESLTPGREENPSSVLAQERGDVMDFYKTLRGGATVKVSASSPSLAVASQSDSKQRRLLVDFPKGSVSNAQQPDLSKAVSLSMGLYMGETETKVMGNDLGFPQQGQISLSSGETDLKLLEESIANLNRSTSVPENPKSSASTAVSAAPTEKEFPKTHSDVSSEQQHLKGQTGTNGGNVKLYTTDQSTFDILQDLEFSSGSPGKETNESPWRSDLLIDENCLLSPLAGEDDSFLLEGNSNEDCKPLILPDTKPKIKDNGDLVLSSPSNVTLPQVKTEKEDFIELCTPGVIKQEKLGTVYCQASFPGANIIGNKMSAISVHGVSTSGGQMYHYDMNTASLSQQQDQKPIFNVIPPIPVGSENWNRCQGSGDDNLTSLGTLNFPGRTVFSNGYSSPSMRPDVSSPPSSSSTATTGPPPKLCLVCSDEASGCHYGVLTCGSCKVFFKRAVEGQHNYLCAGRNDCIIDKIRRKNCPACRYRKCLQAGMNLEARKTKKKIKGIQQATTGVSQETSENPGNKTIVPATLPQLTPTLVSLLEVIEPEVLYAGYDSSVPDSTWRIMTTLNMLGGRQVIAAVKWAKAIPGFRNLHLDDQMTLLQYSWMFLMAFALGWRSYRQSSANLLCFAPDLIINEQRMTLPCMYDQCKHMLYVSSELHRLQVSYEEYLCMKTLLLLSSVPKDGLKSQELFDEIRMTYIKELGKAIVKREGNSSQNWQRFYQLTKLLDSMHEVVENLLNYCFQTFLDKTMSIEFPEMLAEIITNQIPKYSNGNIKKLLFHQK

[5] = molecular target: Glucocorticoid receptor (Homo sapiens) (UniProt P04150); assay: GR-EFC Redistribution (AID 451; calls by dose curve; note: potency is the fitted concentration of half-maximal effect); details: CHO-K1 GR-EFC translocation, beta-gal luminescence, 2 h
How it was run: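 CHO-K1 cells stably expressing nuclear-localized β-gal enzyme acceptor and GR fused C-terminally to the enzyme donor fragment; ligand-driven nuclear translocation restores β-gal by complementation. Compounds titrated up to 46 uM final, 2 h at 37 °C; luminescence read.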

[6] = molecular target: Mitogen-activated protein kinase 10 (Mus musculus) (UniProt Q61831); assay: JNK3 AlphaScreen Assay (AID 530; active = well fitted curve in either direction with a large enough effect, not every such curve was filed as active;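 note: kinase came from lysate of stimulated human HepG2 cells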; note: potency is the fitted concentration of half-maximal effect); details: JNK3 lysate, c-Jun phosphorylation; series mostly up to 57.1 µM
How it was run: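 Phosphorylation of biotinylated GST-cJun(1-79) at Ser73 is measured by AlphaScreen proximity luminescence. Enzyme is JNK3 in HepG2 lysates activated with interleukin-1beta and tumor necrosis factor alpha; ATP is 10 uM final.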

[7] = molecular target: 3',5'-cyclic-AMP phosphodiesterase 4B (Homo sapiens) (UniProt Q07343); assay: qHTS Assay for Inhibitors of PDE-IV (AID 607; active = well fitted activation curve with a large enough effect in the main read-out, with a control signal flat, not every such curve was filed as active; note: % of control where 0% means no effect); details: HEK293 ACTOne CNG channel cells, membrane potential fluorescence; series mostly up to 22.9 µM
3',5'-cyclic-AMP phosphodiesterase 4B (Homo sapiens), sequence (Q07343 whole entry, looked up): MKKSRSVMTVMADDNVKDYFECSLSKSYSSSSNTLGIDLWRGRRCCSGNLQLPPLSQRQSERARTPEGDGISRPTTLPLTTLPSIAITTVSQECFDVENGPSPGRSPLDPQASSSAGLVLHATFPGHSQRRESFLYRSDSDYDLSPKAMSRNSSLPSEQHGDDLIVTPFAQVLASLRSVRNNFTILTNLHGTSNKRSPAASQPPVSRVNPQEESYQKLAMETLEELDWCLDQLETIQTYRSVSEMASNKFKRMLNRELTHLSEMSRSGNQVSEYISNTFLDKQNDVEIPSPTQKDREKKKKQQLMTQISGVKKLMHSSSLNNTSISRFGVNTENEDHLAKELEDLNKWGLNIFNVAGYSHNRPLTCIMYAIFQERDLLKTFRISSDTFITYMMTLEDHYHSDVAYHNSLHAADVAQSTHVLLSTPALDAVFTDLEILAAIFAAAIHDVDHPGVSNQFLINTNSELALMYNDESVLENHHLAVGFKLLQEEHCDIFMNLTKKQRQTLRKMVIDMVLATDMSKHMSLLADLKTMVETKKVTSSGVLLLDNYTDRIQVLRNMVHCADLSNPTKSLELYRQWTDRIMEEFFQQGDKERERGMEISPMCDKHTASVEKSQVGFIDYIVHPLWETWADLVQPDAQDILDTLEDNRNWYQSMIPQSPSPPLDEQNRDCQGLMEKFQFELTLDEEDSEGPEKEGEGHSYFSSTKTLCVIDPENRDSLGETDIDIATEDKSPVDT
How it was run: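 HEK293 ACTOne cells with CNG channel (1000/well), endogenous PDE4; membrane potential dye, compounds up to 22.9 uM final. Fluorescence Ex 535/Em 590; RO 20-1724 (100 uM final) as reference.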

[8] = molecular target: Cytochrome P450 3A4 (Homo sapiens) (UniProt P08684); assay: qHTS Assay for Activators of Cytochrome P450 3A4 (AID 885); details: recombinant CYP3A4, Luciferin-PPXE luminescence, 60 min; series mostly up to 57.1 µM; note: nearly all actives have a fitted effect of over 65% in size
Cytochrome P450 3A4 (Homo sapiens), sequence (P08684 whole entry, looked up): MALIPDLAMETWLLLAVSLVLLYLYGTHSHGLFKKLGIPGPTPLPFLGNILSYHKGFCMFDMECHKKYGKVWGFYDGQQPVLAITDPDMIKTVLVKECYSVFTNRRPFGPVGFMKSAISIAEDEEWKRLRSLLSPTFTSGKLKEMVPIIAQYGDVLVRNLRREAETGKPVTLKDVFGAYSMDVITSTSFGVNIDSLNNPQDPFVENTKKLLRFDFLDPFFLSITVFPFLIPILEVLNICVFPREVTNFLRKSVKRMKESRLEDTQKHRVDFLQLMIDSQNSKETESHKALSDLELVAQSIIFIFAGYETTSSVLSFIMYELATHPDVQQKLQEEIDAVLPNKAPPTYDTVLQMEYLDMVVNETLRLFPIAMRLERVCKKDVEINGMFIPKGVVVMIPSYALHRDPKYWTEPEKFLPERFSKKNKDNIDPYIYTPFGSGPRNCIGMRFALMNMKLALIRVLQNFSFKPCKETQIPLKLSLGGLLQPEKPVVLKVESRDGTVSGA
How it was run: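 Human CYP3A4 dealkylates Luciferin-PPXE to luciferin, which luciferase detection converts to light. Substrate was at its KM (25uM), buffer 200mM KPO4, reaction 60 min at RT.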

[9] = molecular target: Dual specificity protein kinase CLK4 (Homo sapiens) (UniProt Q9HAZ1); assay: qHTS Assay for Inhibitors of CDC-like Kinase 4 (Kinase-Glo Assay) (AID 1770); details: recombinant Clk4, Kinase-Glo ATP depletion luminescence; series mostly up to 66.7 µM; note: nearly all actives have a fitted effect of over 65% in size; note: potency is the fitted concentration of half-maximal effect
Dual specificity protein kinase CLK4 (Homo sapiens), sequence (Q9HAZ1 whole entry, looked up): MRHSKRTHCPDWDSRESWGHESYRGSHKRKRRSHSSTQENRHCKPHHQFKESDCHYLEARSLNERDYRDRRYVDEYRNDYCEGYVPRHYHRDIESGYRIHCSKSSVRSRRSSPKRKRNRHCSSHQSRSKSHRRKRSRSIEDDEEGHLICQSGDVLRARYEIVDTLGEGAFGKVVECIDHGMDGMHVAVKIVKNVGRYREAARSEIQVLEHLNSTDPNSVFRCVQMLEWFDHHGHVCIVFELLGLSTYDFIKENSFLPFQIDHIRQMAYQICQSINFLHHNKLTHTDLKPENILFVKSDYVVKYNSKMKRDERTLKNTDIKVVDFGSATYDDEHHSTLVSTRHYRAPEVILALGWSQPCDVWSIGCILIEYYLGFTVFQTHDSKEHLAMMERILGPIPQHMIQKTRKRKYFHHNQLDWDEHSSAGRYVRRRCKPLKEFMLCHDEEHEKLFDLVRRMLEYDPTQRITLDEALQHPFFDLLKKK
How it was run: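 Recombinant human Clk4 (25 nM) phosphorylated RS repeat peptide (100 uM) with 1 uM ATP in Tris pH 7.5/MgCl2/EGTA/DTT/Triton buffer for 4.5 h at room temperature. Residual ATP was quantified by Kinase-Glo luciferase luminescence.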

[10] = molecular target: Dual specificity protein kinase CLK4 (Homo sapiens) (UniProt Q9HAZ1); assay: qHTS Assay for Inhibitors of CDC-like Kinase 4 (ADP-Glo Assay) (AID 1771); details: recombinant CLK4, ADP-Glo luminescence; series mostly up to 80 µM; note: nearly all actives have a fitted effect of over 70% in size; note: potency is the fitted concentration of half-maximal effect
How it was run: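 Compounds are pin-transferred onto substrate mix (100 uM RS peptide, 1 uM ATP), then 25 nM Clk4 is added. After 1 hr at room temperature, ADP-Glo reagent runs 45 min, detection reagent 30 min, then luminescence is read.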

[11] = molecular target: Dual specificity protein kinase CLK4 (Homo sapiens) (UniProt Q9HAZ1); assay: qHTS Assay for Inhibitors of CDC-like Kinase 4 (ADP-FP Assay) (AID 1795); details: Transcreener ADP fluorescence polarization; series mostly up to 50 µM; note: nearly all actives have a fitted effect of over 60% in size; note: potency is the fitted concentration of half-maximal effect
How it was run: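 Recombinant human Clk4 (6.25 nM) phosphorylated RS repeat peptide (100 uM) with 1 uM ATP in Tris pH 7.5/MgCl2/EGTA/DTT/Triton buffer for one hour. ADP was quantified by Transcreener competitive fluorescence polarization against an ADP calibration curve.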

[12] = molecular target: Ubiquitin carboxyl-terminal hydrolase 1 (Homo sapiens) (UniProt O94782); assay: Inhibitors of USP1/UAF1: Pilot qHTS (AID 504865); details: purified USP1/UAF1, Ub-rhodamine cleavage fluorescence; series mostly up to 54.9 µM; note: nearly all actives have a fitted effect of over 35% in size; note: potency is the fitted concentration of half-maximal effect
Ubiquitin carboxyl-terminal hydrolase 1 (Homo sapiens), sequence (O94782 whole entry, looked up): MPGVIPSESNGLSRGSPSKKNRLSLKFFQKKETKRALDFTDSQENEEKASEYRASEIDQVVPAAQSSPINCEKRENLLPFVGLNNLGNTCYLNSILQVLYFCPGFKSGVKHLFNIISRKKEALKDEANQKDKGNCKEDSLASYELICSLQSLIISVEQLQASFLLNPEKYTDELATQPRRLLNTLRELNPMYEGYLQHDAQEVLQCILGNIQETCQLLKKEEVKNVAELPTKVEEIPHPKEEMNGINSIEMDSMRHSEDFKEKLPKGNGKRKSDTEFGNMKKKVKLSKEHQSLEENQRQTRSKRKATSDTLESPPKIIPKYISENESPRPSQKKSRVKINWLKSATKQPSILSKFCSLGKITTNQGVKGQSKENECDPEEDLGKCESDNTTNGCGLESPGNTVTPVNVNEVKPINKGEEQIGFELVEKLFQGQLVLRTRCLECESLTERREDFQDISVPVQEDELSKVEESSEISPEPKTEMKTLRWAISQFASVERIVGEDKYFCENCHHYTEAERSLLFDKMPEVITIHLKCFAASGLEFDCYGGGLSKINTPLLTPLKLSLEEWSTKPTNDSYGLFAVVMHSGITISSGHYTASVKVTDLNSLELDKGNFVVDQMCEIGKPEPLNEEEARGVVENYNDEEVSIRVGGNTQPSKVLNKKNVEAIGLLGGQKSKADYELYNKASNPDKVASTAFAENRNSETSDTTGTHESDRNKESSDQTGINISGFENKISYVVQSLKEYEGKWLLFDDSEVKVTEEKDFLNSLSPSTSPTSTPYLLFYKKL
How it was run: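 USP1/UAF1 complex (1nM) preincubated with compound 15 min at room temperature, then Ub-Rho substrate (150nM final) added. Fluorescence read kinetically at 480/540 nm, 6 reads every 60 seconds. Buffer: 50mM HEPES pH 7.8, 0.5mM EDTA, 0.1 mg/ml BSA, 1mM TCEP, 0.01% Tween-20.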

[13] = Primary qHTS for small molecule stabilizers of the endoplasmic reticulum resident proteome: Secreted ER Calcium Modulated Protein (SERCaMP) assay (AID 1508630); details: SH-SY5Y GLuc-SERCaMP (Gaussia luciferase released on ER calcium loss) secretion, thapsigargin, luminescence; series mostly up to 38.4 µM; note: % is set by controls: 0 for no effect and ±100 for the full control effect
How it was run: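 The SH-SY5Y reporter protocol was run at 3 concentrations up to 38.3 uM (primary) or 11 concentrations (follow-up): 16 h compound, 100 nM thapsigargin for 4 h, then extracellular luciferase luminescence.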

[14] = NFAT Signaling Pathway (AID 444; active = well fitted curve in either direction with a large enough effect, not every such curve was filed as active;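 note: carbachol stimulus at about its EC50 of 1 µM final; % is set by controls: 0 for no effect and ±100 for the full control effect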); details: Jurkat NFAT-bla M1, carbachol, beta-lactamase ratio, 5 h; at 7.69 µM (top of the series) unless noted
How it was run: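 Jurkat cells carrying an NFAT-driven β-lactamase reporter and co-transfected muscarinic M1 receptor were treated with compound plus carbachol (1 uM final, an EC50 level) for 5 h at 37 °C. CCF4 loading followed for 1 h at RT; 460/530 nm ratio gave %activity.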

[15] = molecular target: Cytochrome P450 2C19 (Homo sapiens) (UniProt P33261); assay: qHTS Assay for Inhibitors and Substrates of Cytochrome P450 2C19 (AID 899); details: recombinant CYP2C19, luciferin-H EGE luminescence; series mostly up to 57.1 µM; note: nearly all actives have a fitted effect of over 60% in size; note: potency is the fitted concentration of half-maximal effect
Cytochrome P450 2C19 (Homo sapiens), sequence (P33261 whole entry, looked up): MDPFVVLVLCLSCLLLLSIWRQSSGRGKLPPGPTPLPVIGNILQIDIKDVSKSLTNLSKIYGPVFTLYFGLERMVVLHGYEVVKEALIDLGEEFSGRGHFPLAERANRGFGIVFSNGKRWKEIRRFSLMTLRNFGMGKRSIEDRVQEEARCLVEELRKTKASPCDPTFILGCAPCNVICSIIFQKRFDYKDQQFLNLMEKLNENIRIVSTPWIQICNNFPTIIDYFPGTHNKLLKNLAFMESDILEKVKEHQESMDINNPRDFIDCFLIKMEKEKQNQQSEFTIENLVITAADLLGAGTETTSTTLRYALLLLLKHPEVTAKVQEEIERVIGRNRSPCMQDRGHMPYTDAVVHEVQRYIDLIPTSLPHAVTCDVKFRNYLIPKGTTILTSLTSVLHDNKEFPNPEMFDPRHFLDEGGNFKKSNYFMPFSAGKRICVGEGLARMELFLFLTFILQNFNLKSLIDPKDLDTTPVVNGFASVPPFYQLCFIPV
How it was run: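 In 50mM KPO4, the reaction held 5nM enzyme and KM-level (10uM) Luciferin-H EGE; it ran 60 min at 37C after NADPH regeneration and a 10 min compound preincubation. Luminescence values were scaled to 57uM ketoconazole as complete inhibition.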

[16] = molecular target: Cytochrome P450 3A4 (Homo sapiens) (UniProt P08684); assay: qHTS Assay for Inhibitors and Substrates of Cytochrome P450 3A4 (AID 884); details: recombinant CYP3A4, Luciferin-PPXE luminescence; series mostly up to 57.1 µM; note: potency is the fitted concentration of half-maximal effect; nearly all actives have a fitted effect of over 50% in size
How it was run: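 Luminescent readout of luciferin produced by CYP3A4 (20 nM) dealkylation of Luciferin-PPXE, 25 uM (its KM). NADPH-driven reaction ran 60 min at RT after 10 min compound preincubation; data scaled to 57 uM ketoconazole as 100% inhibition.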

[17] = qHTS Assay for Identification of Small Molecule Agonists for Hypoxia Response Element Signaling Pathway (AID 914; active = well fitted activation curve with a large enough effect in the signal ratio, with a control signal flat, not every such curve was filed as active; the % refers to the signal ratio; note: potency is the fitted concentration of half-maximal effect); details: ME-180 HRE-bla reporter, beta-lactamase ratio, CoCl2, 17 h; activation: stronger effect = higher value
How it was run: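 In Opti-MEM containing 0.5% dialyzed FBS and 10 mM HEPES, ME-180 HRE-bla cells received a compound titration and EC50 CoCl2. They were incubated 17 hours, then CCF4-loaded 2.5 hours at room temperature before ratio reading.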

[18] = molecular target: Cytochrome P450 2D6 (Homo sapiens) (UniProt P10635); assay: qHTS Assay for Inhibitors and Substrates of Cytochrome P450 2D6 (AID 891); details: recombinant CYP2D6, luciferin-ME EGE luminescence; series mostly up to 57.1 µM; note: potency is the fitted concentration of half-maximal effect; nearly all actives have a fitted effect of over 60% in size
How it was run: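 Luminescent read-out of luciferin formed by 5 nM human CYP2D6 demethylating 30 uM Luciferin-ME EGE (Km level) over 60 min at room temperature after NADPH regeneration addition. Data normalized to full inhibition by 1.43 uM quinidine.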

[19] = AP1 Signaling Pathway (AID 357; active = well fitted curve in either direction with a large enough effect, not every such curve was filed as active;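 note: ME-180 reporter cells stimulated with EGF at its EC50 level; % is set by controls: 0 for no effect and ±100 for the full control effect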); details: ME-180 (cervical carcinoma) AP-1-bla reporter, EGF-induced, beta-lactamase ratio, 5 h; at 7.69 µM (top of the series) unless noted
How it was run: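 Beta-lactamase reporter under AP-1 response element, ME-180 background. Stimulus: EC50 EGF. Compound exposure 5 h, 37 °C. Detection: CCF4, 2.5 h RT, 460/530 nm. Values: AC50 from titration.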

Structure (SMILES) | Potency [1] [µM] | Potency [2] | activity, negative = inhibition [3] | Potency [4] [µM] | Potency [5] [µM] | Potency [6] | Potency [7] | Potency [8] | Potency [9] | Potency [10] | Potency [11] | Potency [12] | outcome [13] | activity change, negative = inhibition [14] [%] | Potency [15] | Potency [16] | Potency [17] | Potency [18] | activity change, negative = inhibition [19] [%]
COc1cccc(Cn2c(=O)c(-c3cccs3)nc3cnc(N4CCNCC4)nc32)c1 | > 11.4 | 15.8 µM (active) | 114% [activator] (active) | > 9.22 | > 46 | 3.98 µM [activator] (active) | inactive | inactive | inactive | inactive | inactive | inactive | inactive | – | – | – | – | – | –
c1cn(-c2cc(-c3ccc4c(c3)OCO4)ncn2)cn1 | > 11.4 | – | 6.1% | > 46 | > 46 | inactive | inactive | – | 3.16 µM (active) | 2.82 µM (active) | 2 µM (active) | 17.8 µM (active) | inactive | 13.4 | – | – | – | – | –
Cc1noc(C)c1-c1nc(Nc2ccc(F)cc2)c2ccccc2n1 | > 11.4 | – | 4.28% | > 46 | > 46 | inactive | – | – | inactive | inactive | inactive | inactive | inactive | 11.3 | 3.16 µM (active) | – | – | – | –
COc1ccc(Oc2ncc3nc(-c4ccc(F)cc4)c(=O)n(Cc4cccs4)c3n2)cc1 | > 11.4 | 5.01 µM (active) | -8.36% | > 9.22 | > 46 | inactive | inactive | inactive | inactive | inactive | inactive | inactive | inactive | -29.2 | – | – | – | – | –
COc1cccc(-c2ccc3ncnc(NC4CC4)c3c2)c1 | > 11.4 | 0.2 µM (active) | – | – | > 46 | inactive | – | inactive | 0.447 µM (active) | 0.316 µM (active) | 0.126 µM (active) | inactive | inactive | 2.56 | 1.26 µM (active) | – | – | – | –
c1nc(N2CCOCC2)c2cc(-c3ccoc3)ccc2n1 | > 11.4 | – | -19.4% | > 46 | > 46 | inactive | – | – | 0.224 µM (active) | 0.631 µM (active) | 0.178 µM (active) | inactive | inactive | 17.9 | – | – | – | – | –
CS(=O)(=O)Nc1cccc(-c2ccc3ncnc(NCc4cccs4)c3c2)c1 | > 11.4 | 0.0794 µM (active) | -2.34% | > 46 | > 46 | inactive | – | inactive | 7.94 µM (active) | 7.94 µM (active) | 5.01 µM (active) | inactive | inactive | – | – | 3.16 µM (active) | – | – | –
CN1CCN(c2ncc3nc(-c4cn(C)c5ccccc45)c(=O)n(CCc4ccccc4)c3n2)CC1 | > 11.4 | inactive | – | > 9.22 | > 46 | inactive | inactive | inactive | inactive | inactive | inactive | inactive | inactive | – | – | – | 3.16 µM (active) | – | –
COc1ccc2[nH]cc(CCNc3ncnc4ccc(-c5c(C)noc5C)cc34)c2c1 | > 11.4 | 7.94 µM (active) | – | > 46 | > 46 | inactive | inactive | inactive | 7.94 µM (active) | 5.01 µM (active) | 3.98 µM (active) | inactive | inactive | – | 3.98 µM (active) | 3.16 µM (active) | – | 6.31 µM (active) | –
CCNc1ncc2nc(-c3ccc(Cl)cc3)c(=O)n(Cc3ccc(F)cc3)c2n1 | > 11.4 | 12.6 µM (active) | – | > 9.22 | > 46 | inactive | – | – | inactive | inactive | inactive | inactive | inactive | -1.59 | inactive | – | 0.1 µM (active) | – | –
COc1cccc(-c2nc(NCc3ccccc3OC)c3ccccc3n2)c1 | – | 0.631 µM (active) | -9.86% | – | > 46 | inactive | – | inactive | inactive | inactive | inactive | inactive | inactive | – | 7.94 µM (active) | 3.98 µM (active) | – | – | 9.52
CN(Cc1ccco1)c1ncncc1-c1ccccc1C(F)(F)F | – | 12.6 µM (active) | -2.15% | > 46 | > 46 | inactive | inactive | inactive | inactive | inactive | inactive | inactive | inactive | – | 3.98 µM (active) | 1.26 µM (active) | – | – | 13.8
CN(C)c1ncc2nc(-c3ccccc3)c(=O)n(Cc3cccs3)c2n1 | > 11.4 | – | – | > 9.22 | > 46 | – | – | inactive | inactive | inactive | inactive | inactive | inactive | – | – | – | 3.16 µM (active) | – | –
